# High-throughput results deposited in PubChem by several laboratories.
# EP2 mod: modulates human prostaglandin E2 receptor EP2 signaling; P43116; AID 940; induction, % at 25 µM; actives 0.83% (n = 260,000); EP2-expressing cells, cAMP HTRF FRET, PGE2 co-stimulation;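 active = compounds whose cAMP rise, as percent of the full-agonist control response, exceeds 60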;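 note: rat C6 glioma line stably carrying human EP2 under a CMV promoter; the protocol text gives 20 µM as final concentration; 100% = response of wells given 1 µM PGE2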
# CHT allo act: allosteric activators of human choline transporter CHT. CHT-expressing cells, membrane potential dye, choline EC20; active compounds read high; LV-AA mutant CHT in HEK293 cells. B-score at 10 µM. actives 0.49% (n = 310,000). AID 488977;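 active = initial fluorescence not abnormally high and integrated response B-score, plate-corrected, over 3 SD above library mean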
# Target sequence (Q9GZV3 whole entry, looked up): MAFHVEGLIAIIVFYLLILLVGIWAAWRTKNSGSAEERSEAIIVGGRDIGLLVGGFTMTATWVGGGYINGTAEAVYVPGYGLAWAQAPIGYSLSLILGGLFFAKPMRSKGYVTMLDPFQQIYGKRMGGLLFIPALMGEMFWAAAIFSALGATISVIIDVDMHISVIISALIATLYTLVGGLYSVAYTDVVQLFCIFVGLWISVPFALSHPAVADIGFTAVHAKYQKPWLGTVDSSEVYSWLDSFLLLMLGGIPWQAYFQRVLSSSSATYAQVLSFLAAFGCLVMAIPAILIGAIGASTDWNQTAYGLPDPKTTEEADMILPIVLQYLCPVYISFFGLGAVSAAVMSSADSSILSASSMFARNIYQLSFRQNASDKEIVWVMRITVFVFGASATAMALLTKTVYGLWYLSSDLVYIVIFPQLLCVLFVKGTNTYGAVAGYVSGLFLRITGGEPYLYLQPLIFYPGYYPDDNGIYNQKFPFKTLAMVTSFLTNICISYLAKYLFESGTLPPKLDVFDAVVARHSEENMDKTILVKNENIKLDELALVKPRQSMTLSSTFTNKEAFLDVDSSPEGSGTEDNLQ
# CHT inh: inhibits the human high affinity choline transporter; Q9GZV3; CHT-expressing cells, membrane potential dye, choline response; active compounds read low; B-score at 10 µM; actives 0.86% (n = 310,000); AID 488975;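 active = B-score over 3 SD under the library average, and starting fluorescence ratio not unusually high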;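 note: choline stimulus applied at its EC90 after an EC20 pre-addition; B-score computed on integrated fluorescence ratio after choline addition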
# PGE2 EP2 inh: blocks the human prostaglandin E2 receptor EP2; actives 0.52% (n = 260,000); P43116; C6 glioma cells expressing human EP2, cAMP TR-FRET; cells stimulated with saturating PGE2; inhibition, % at 25 µM;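 active = percent inhibition above 40 after rounding to a whole number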;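 note: rat C6 glioma host cells with rolipram phosphodiesterase inhibitor present; the protocol text gives 20 µM as final concentration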
# EP2 cAMP induct: EP2 receptor cAMP induction, counter-screens negative. calls only at 20 µM (by protocol). actives 47% (n = 1,300). C6 glioma EP2 cells, cAMP HTRF induction; plus low (about EC15) PGE2 agonist. shares compounds with EP2 mod;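 active = cAMP induction above 50% in the main assay while under 30% in all four parallel counter assays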;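 note: rat C6 glioma cells stably expressing human EP2 receptor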
# * = called active by the depositor; i = inactive; / = no result shown; + = active, no number. Shown are actives, neighbours in structure and some others; about 2.1% of the full set was active somewhere.
SMILES,EP2 mod,CHT allo act,CHT inh,PGE2 EP2 inh,EP2 cAMP induct
CSc1ccccc1NC(=O)c1ccccn1,15,i,i,4,/
COc1ccc(/C=C2\SC(=S)N(NS(=O)(=O)c3ccccc3)C2=O)c(OC)c1,/,i,i,/,/
Cc1ccc(C)c(/C(O)=C2/C(=O)C(=O)N(CCCn3ccnc3)C2c2cccs2)c1 (configuration not stated),36,/,/,18,/
COc1cccc(CNC(=O)CN2CCC(c3ccc4c(c3)OCO4)CC2)c1,-73,/,/,4,/
COc1ccc(C2CC(c3cccs3)=NN2C(=O)c2ccc(Br)o2)cc1 (configuration not stated),51,i,i,9,i
CC(C)Sc1cc(N2CCOCC2)nc(-c2ccc(Cl)cc2)n1,82*,i,i,10,i
CNC(=O)c1c(N)no[n+]1[O-],-7,/,/,7,/
COc1ccccc1NC(=O)c1ccc(C)c(S(=O)(=O)N2CCCCC2)c1,/,i,i,/,/
Cc1occc1-c1nnc(SCC(=O)NC2CCCC2)n1-c1ccc(F)cc1,5,/,/,9,/
Cc1ccc(-c2cc3ccccc3nc2N2CCOCC2)cc1,73*,i,i,6,i
COc1ccc(C(=O)NC2(c3ccccc3)CCCC2)cc1Cn1cccn1,-10,/,/,/,/
CCOc1ccc2nc(SCC(=O)OC)c(C)cc2c1,14,/,/,13,/
Cc1nc2sc3c(c2c2nnc(SCC(=O)Nc4nc5c(s4)CCCC5)n12)CCCC3,-6,/,/,3,/
COc1ccc(OC(=O)c2cccc([N+](=O)[O-])c2)c(C(=O)/C=C/c2cccs2)c1,77*,i,i,11,i
Cc1nc(N2N=C(c3ccc(Cl)cc3)CC2c2ccco2)sc1C(=O)N(C)C (configuration not stated),72*,i,i,5,+
COC(=O)c1ccccc1NC(=O)c1cnn2c(C(F)F)cc(C3CC3)nc12,76*,i,i,13,i
O=C(C[n+]1cccc2ccccc21)c1ccc([N+](=O)[O-])cc1,-12,i,i,4,/
O=C(O)[C@@H]1[C@H](C(=O)O)[C@@H](C(=O)O)C[C@H]1C(=O)O,61*,/,/,13,i
O=C(/C(=C/O)N=Nc1ccccc1)c1cccs1,81*,i,i,4,+
CCCn1c(C(=O)OC)cc2c1ccn2-c1ccc(F)cc1,34,i,i,2,/
O=C(CSc1ncnc2c1oc1ccccc12)Nc1cccc(F)c1,67*,i,i,13,i
Cc1ccc(N2CC(C(=O)Nc3nccs3)CC2=O)cc1C (configuration not stated),-11,/,/,6,/
O=C(O)NCc1ccccc1 (tested in a mixture with another compound),68*,/,/,8,+
Cc1ccccc1N(CC(=O)Nc1cccnc1)S(C)(=O)=O,-45,/,/,16,/
COc1ccc(NC(=S)NCCN2CCOCC2)c(OC)c1,/,i,i,10,/
SMILES,EP2 mod,CHT allo act,CHT inh,PGE2 EP2 inh,EP2 cAMP induct
CC(=O)N(Cc1cccs1)Cc1cc2cc(C)ccc2n2nnnc12,-8,/,/,14,/
Cc1cccc(NC(=O)CSc2ncnc3c2oc2ccccc23)c1,71*,i,i,15,i
O=C(COc1ccccc1)Nc1ccccc1Oc1ccccc1,72*,i,i,4,+
O=C(O)/C=C/c1cccc(NC(=O)c2ccc(Cl)cc2)c1,30,i,i,10,/
C=CCn1c(=S)[nH]c2sccc2c1=O,53,i,i,18,i
CC(C)(C)c1ccc(CN2N=Nc3ccccc3S2(=O)=O)cc1,-30,i,i,22,/
C/C(=N\O)C(=O)OC1CC(C)CCC1C(C)C (configuration not stated),59,i,i,1,+
Cc1cc(SCC(=O)NCCC2=CCCCC2)nc2ccccc12,70*,i,i,5,i
CCC(C)(C)n1nnnc1C(c1ccncc1)N1CCC(Cc2ccccc2)CC1 (configuration not stated),79*,i,i,3,i
C[C@H](C(=O)c1ccccc1)[C@@H](c1ccccc1)N1CCOCC1,56,/,/,12,+
CNc1oc(-c2ccc(Cl)cc2)nc1P(=O)(c1ccccc1)c1ccccc1,68*,i,i,5,+
